Experimental data taken from PubChem BioAssay (Tox21).
Several values for one entry are separate records, joined by “and”; a condition that tells them apart may be missing. Equal entries are not always repeated. Inconclusive results are not listed. A call without a number means that no potency is given here. Where a structure was tested more than once in an assay, its records may differ in their call. Activity calls are given as the source filed them. Unless noted, calls come from the whole dose curve; as a rule, active = well fitted curve in the direction sought with a large enough effect in the repeat runs; inconclusive = weak or mixed curves; inactive = no such curve, though single readings can be large; an effect the other way counts as inactive or inconclusive.

Key:
[1] = qHTS assay to identify small molecule antagonists of the glucocorticoid receptor (GR) signaling pathway - cell viability counter screen (AID 720693); note: nearly all actives have a fitted effect of over 55% in size
[2] = qHTS assay for identifying genotoxic compounds that show differential cytotoxicity against isogenic chicken DT40 cell lines with known DNA damage response pathways - wild type cell line (AID 743012); note: nearly all actives have a fitted effect of over 60% in size; note: potency is the fitted concentration of half-maximal effect
Method in brief: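 Using parental DT40 (300 cells/well), compounds delivered in DMSO incubate 40 h at 37 C/5% CO2. CellTiter-Glo reagent then stands 30 min at room temperature, and luminescence gives cell viability.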

[3] = qHTS assay for identifying genotoxic compounds that show differential cytotoxicity against isogenic chicken DT40 cell lines with known DNA damage response pathways - Rad54/Ku70 mutant cell line (AID 743015); note: nearly all actives have a fitted effect of over 60% in size
[4] = qHTS assay to identify small molecule antagonists of the androgen receptor (AR) signaling pathway - cell viability counter screen (AID 743033; note: nearly all actives have a fitted effect of over 45% in size)
[5] = biological target: Androgen receptor (Homo sapiens) (UniProt P10275); experiment: qHTS assay to identify small molecule antagonists of the androgen receptor (AR) signaling pathway (AID 743035; active = well fitted inhibition curve with a large enough effect in the signal ratio in the repeat runs, not every such curve was filed as active; the % refers to the signal ratio)
Method in brief: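 Using qHTS, AR-UAS-bla GripTite HEK293 cells received compound, then R1881, and were cultured 16 h at 37C/5% CO2 before a 2 h room-temperature LiveBLAzer B/G FRET substrate step and fluorescence measurement.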

[6] = biological target: Androgen receptor (Homo sapiens) (UniProt P10275); experiment: qHTS assay to identify small molecule agonists of the androgen receptor (AR) signaling pathway (AID 743036; active = well fitted activation curve with a large enough effect in the signal ratio in the repeat runs, with a control signal flat, not every such curve was filed as active; the % refers to the signal ratio)
Method in brief: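 Fluorescence from a beta-lactamase FRET substrate served as read-out in AR-UAS-bla GripTite HEK293 cells. Cells were treated with DMSO-dissolved compounds for 16 h at 37C, then with LiveBLAzer B/G substrate for 2 h at room temperature.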

[7] = biological target: Androgen receptor (Homo sapiens) (UniProt P10275); experiment: qHTS assay to identify small molecule agonists of the androgen receptor (AR) signaling pathway using the MDA cell line (AID 743040; note: nearly all actives have a fitted effect of over 20% in size)
Method in brief: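 MDA-kb2 breast carcinoma cells stably carrying an MMTV-driven luciferase reporter (AR- and GR-responsive) were seeded and held 5 h at 37C, 0% CO2, then exposed to compounds in DMSO for 16 h. Luminescence was read 30 min after ONE-Glo addition.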

[8] = qHTS assay to identify small molecule antagonists of the androgen receptor (AR) signaling pathway using the MDA cell line - cell viability counter screen (AID 743041; note: nearly all actives have a fitted effect of over 45% in size)
Method in brief: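 MDA-kb2 AR-luc human breast carcinoma cells (MMTV-luciferase, AR/GR responsive) were treated with compounds plus R1881 agonist for 16 h at 37 °C. Viability was read as CellTiter-Fluor fluorescence in the same wells as the reporter assay.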

[9] = biological target: Androgen receptor (Homo sapiens) (UniProt P10275); experiment: qHTS assay to identify small molecule antagonists of the androgen receptor (AR) signaling pathway using the MDA cell line (AID 743042; note: nearly all actives have a fitted effect of over 55% in size)
Method in brief: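 MDA-kb2 cells (human breast carcinoma, stably carrying an MMTV-luciferase reporter responsive to AR and GR) were plated at 3,000 cells/well and preincubated 5 hr at 37C, then given compound plus R1881 agonist for 16 h. ONE-Glo luminescence was read.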

[10] = qHTS assay to identify small molecule antagonists of the thyroid receptor (TR) signaling pathway - cell viability counter screen (AID 743064); note: nearly all actives have a fitted effect of over 50% in size
Method in brief: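 Fluorescence from CellTiter-Fluor, added after 23.5 h exposure at 37 °C, reported viability of GH3.TRE-Luc cells co-treated with compound and 1 nM T3. Measured in the same wells as the luciferase TR readout.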

[11] = qHTS assay to identify small molecule antagonists of the thyroid receptor (TR) signaling pathway (AID 743065); note: series mostly up to about 70 µM; nearly all actives have a fitted effect of over 55% in size
Method in brief: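 GH3.TRE-Luc rat pituitary cells carrying two TR response elements driving luciferase were plated for 4 h, given compound plus 1 nM T3 (final), and incubated 23.5 h at 37 C. ONE-Glo luminescence measured reporter inhibition; CellTiter-Fluor fluorescence tracked cytotoxicity.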

[12] = test system: thyroid hormone receptor (rat, GH3 cells); experiment: qHTS assay to identify small molecule agonists of the thyroid receptor (TR) signaling pathway (AID 743066; calls by dose curve)
[13] = qHTS assay to identify small molecule antagonists of the estrogen receptor alpha (ER-alpha) signaling pathway - cell viability counter screen (AID 743074; calls by dose curve; note: nearly all actives have a fitted effect of over 45% in size)
[14] = qHTS assay to identify small molecule antagonists of the estrogen receptor alpha (ER-alpha) signaling pathway using the BG1 cell line - cell viability counter screen (AID 743081);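 note: compound given together with 17beta-estradiol as the ER stimulus; series mostly up to about 70 µM; nearly all actives have a fitted effect of over 45% in size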
Aromatase (Homo sapiens) = Aromatase (Homo sapiens) (UniProt P11511); experiment: qHTS assay to identify aromatase inhibitors (AID 743083); note: series mostly up to about 70 µM; nearly all actives have a fitted effect of over 55% in size
[15] = qHTS assay for identifying genotoxic compounds that show differential cytotoxicity against isogenic chicken DT40 cell lines with known DNA damage response pathways - Rev3 mutant cell line (AID 743014); note: nearly all actives have a fitted effect of over 55% in size
[16] = biological target: Estrogen receptor (Homo sapiens) (UniProt P03372); experiment: qHTS assay to identify small molecule antagonists of the estrogen receptor alpha (ER-alpha) signaling pathway (AID 743069; active = well fitted curve in the direction sought with a large enough effect in the signal ratio in the repeat runs, not every such curve was filed as active; the % refers to the signal ratio)
Method in brief: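 HEK293 cells stably carrying an ER-alpha-UAS-bla beta-lactamase reporter were pre-cultured overnight in 2% charcoal-stripped FBS medium. Test compounds in DMSO were added together with 17beta-estradiol for 18 hr at 37C. Read-out was fluorescence after 2 hr with LiveBLAzer B/G FRET substrate at room temperature.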

[17] = biological target: Estrogen receptor (Homo sapiens) (UniProt P03372); experiment: qHTS assay to identify small molecule agonists of the estrogen receptor alpha (ER-alpha) signaling pathway (AID 743075; calls by dose curve)
[18] = biological target: Estrogen receptor (Homo sapiens) (UniProt P03372); experiment: qHTS assay to identify small molecule agonists of the estrogen receptor alpha (ER-alpha) signaling pathway using the BG1 cell line (AID 743079); note: nearly all actives have a fitted effect of over 20% in size
[19] = qHTS assay to identify small molecule antagonists of the estrogen receptor alpha (ER-alpha) signaling pathway using the BG1 cell line (AID 743080; calls by dose curve;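 note: BG1 cells stimulated with 17beta-estradiol alongside compound; series mostly up to about 70 µM; nearly all actives have a fitted effect of over 25% in size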)
Method in brief: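 Readout is ONE-Glo luminescence, taken 30 min at room temperature after reagent addition, preceded by a CellTiter-Fluor viability read; BG1-Luc-4E2 cells had received compound and 17beta-estradiol for 21.5 h at 37 C.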

Sequence of Androgen receptor (Homo sapiens) (P10275 whole entry, looked up): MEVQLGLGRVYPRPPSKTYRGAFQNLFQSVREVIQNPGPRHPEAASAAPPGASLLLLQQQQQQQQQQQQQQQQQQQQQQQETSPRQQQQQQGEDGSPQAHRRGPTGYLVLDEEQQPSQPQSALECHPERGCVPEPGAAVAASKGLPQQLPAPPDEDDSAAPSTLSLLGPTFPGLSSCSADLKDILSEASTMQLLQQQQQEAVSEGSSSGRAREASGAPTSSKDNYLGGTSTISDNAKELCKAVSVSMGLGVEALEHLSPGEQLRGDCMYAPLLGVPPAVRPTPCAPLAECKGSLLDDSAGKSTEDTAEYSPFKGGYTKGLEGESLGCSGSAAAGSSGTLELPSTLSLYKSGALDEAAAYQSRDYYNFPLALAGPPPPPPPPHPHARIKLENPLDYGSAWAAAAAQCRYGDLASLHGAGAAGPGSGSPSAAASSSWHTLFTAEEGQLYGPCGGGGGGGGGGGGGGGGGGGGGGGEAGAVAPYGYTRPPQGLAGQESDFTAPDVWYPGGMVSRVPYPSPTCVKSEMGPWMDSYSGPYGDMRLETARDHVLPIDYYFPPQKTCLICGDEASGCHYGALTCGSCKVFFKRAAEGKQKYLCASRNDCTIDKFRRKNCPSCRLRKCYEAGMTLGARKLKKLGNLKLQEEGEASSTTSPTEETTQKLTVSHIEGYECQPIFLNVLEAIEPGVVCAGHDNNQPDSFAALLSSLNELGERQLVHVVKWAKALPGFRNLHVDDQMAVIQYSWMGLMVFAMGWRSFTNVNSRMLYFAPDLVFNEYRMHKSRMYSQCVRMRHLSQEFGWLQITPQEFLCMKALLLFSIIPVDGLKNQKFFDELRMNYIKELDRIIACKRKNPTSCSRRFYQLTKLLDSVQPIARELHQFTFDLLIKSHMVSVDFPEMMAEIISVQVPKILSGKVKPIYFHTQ
Sequence of Aromatase (Homo sapiens) (P11511 whole entry, looked up): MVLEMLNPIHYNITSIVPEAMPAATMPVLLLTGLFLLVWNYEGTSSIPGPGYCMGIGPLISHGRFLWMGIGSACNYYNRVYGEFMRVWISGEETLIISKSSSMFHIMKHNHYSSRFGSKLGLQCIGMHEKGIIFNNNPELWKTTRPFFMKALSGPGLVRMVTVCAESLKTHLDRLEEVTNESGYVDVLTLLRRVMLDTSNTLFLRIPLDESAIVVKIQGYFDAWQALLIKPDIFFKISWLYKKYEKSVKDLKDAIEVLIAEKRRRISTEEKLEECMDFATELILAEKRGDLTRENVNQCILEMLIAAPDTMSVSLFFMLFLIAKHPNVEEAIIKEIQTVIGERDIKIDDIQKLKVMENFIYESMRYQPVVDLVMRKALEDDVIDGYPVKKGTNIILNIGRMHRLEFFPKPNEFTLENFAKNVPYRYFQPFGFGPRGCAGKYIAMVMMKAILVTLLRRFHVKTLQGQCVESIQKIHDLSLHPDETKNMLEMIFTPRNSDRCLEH
Sequence of Estrogen receptor (Homo sapiens) (P03372 whole entry, looked up): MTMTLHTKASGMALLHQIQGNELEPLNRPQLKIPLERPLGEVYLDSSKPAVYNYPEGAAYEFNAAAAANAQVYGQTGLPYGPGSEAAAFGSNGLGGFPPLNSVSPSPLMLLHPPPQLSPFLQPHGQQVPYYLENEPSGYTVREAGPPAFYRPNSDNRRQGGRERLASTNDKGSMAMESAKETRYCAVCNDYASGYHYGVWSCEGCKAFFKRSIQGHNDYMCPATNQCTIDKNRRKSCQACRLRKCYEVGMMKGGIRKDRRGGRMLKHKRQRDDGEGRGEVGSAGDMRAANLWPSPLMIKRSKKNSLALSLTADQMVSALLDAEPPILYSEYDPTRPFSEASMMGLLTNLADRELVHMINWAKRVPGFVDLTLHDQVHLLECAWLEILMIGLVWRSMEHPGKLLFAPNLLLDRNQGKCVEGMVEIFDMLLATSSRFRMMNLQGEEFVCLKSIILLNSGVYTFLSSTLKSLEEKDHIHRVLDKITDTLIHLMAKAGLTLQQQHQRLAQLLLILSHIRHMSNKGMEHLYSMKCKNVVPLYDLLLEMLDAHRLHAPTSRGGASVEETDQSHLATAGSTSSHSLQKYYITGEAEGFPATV

Row | Structure (SMILES) | outcome [1] | Potency [2] | Potency [3] | Potency [4] | outcome [5] | outcome [6] | Potency [7] | Potency [8] | Potency [9] | Potency [10] | Potency [11] | outcome [12] | outcome [13] | Potency [14] | Potency (Aromatase (Homo sapiens)) | Potency [15] | outcome [16] | Potency [17] | Potency [18] | outcome [19]
1 | CCN1CCC[C@H]1CNC(=O)c1cc(S(N)(=O)=O)ccc1OC | inactive | inactive | inactive | inactive | inactive | inactive | inactive | inactive | inactive | inactive | inactive | inactive | inactive | inactive | inactive |  |  |  |  | 
2 | Oc1ccc(C2CNCCc3c2cc(O)c(O)c3Cl)cc1 (centres undefined) | inactive | inactive | inactive | inactive |  |  |  | inactive |  |  |  |  | inactive | inactive | inactive | inactive |  |  |  | 
3 | CC(=O)CC(C)(C)C1CCCCC1 | inactive | inactive | inactive | inactive |  |  |  | inactive |  | inactive | inactive | inactive | inactive | inactive | inactive |  | inactive | inactive | inactive | 
4 | Brc1c(NC2=NCCN2)ccc2nccnc12 | inactive | inactive |  |  |  |  |  | inactive |  | inactive | inactive | inactive | inactive | inactive | inactive | inactive |  |  |  | 
5 | CCn1ccnc1CC1COc2ccccc2O1 (centres undefined) | inactive | inactive | inactive | inactive | inactive | inactive | inactive | inactive | inactive | inactive | inactive | inactive | inactive | inactive | inactive |  | inactive | inactive | inactive | inactive
6 | O=c1cc(CO)occ1O | inactive | inactive | inactive | inactive |  |  |  | inactive |  | inactive | inactive | inactive | inactive | inactive | inactive |  | inactive | inactive | inactive | inactive
7 | O=C(O)CCCc1ccccc1 | inactive | inactive | inactive | inactive |  |  |  | inactive |  | inactive | inactive | inactive | inactive | inactive | inactive |  |  |  |  | 
8 | CC(C)OC(=O)c1ccccc1 | inactive | inactive | inactive | inactive |  |  |  | inactive |  | inactive | inactive | inactive |  | inactive | inactive |  | inactive | inactive | inactive | inactive
9 | Nc1c[n+](N2CCOCC2)no1 | inactive | inactive | inactive | inactive |  |  |  | inactive |  | inactive |  | inactive |  | inactive | inactive |  | inactive | inactive | inactive | inactive
10 | CCN(CC)CCNC(=O)c1cc(S(C)(=O)=O)ccc1OC | inactive | inactive | inactive |  |  |  |  | inactive |  | inactive | inactive | inactive | inactive | inactive | inactive | inactive | inactive | inactive | inactive | inactive
11 | COCCc1ccc(OCC(O)CNC(C)C)cc1 (centres undefined) | inactive | inactive and 21.1 µM (active) | inactive | inactive |  |  |  | inactive |  |  |  |  | inactive | inactive | inactive | inactive |  |  |  | 
